Experimental data published in the supplement of paper PMC10338343.
± gives the standard deviation.

System: MILI (PIWIL2) piRISC loaded with L1MC piRNA (26 nt)
Assay: pre-steady-state target cleavage rate (min^-1); guide: L1MC piRNA 5'p-UAACUAAAUACUAUGCAAGCUGUAGG; MIWI and MILI are mouse PIWI proteins and EfPiwi is from a freshwater sponge; tags in brackets are library labels; higher = faster piRNA-guided slicing of the target
Conditions: auxiliary factor: 500 nM mouse GTSF1
In short: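 Using HEPES–potassium acetate buffer at 33 °C, 1 nM active affinity-purified piRISC with a single synthetic guide was mixed with 0.1 nM transcribed, DNA-blocked target RNA library for 0–8 or 0–960 min, with or without 500 nM GTSF1 partner protein. Uncleaved targets were sequenced and normalised to depth and to weakly complementary targets, and three trials were pooled with k3 capped at 0.0001 min^-1. A burst-and-steady-state fit gave the pre-steady-state cleavage rate.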

Sequence | pre-steady-state target cleavage rate
UCCUGGAUCAGCUUGCAUAGUAAUUACAAA | 0.145 ± 0.04
UCCUGGAACAGCUUGCUAUGUAUUUAGUAA | 0.0125 ± 0.0054
UCCUGGAUGUCGAAGCAUAGUAUUCAGUUA | 0.00908 ± 0.0042
UCCUGGAUCAGCUACGAUAGUAUUUAGUAA | 0.0254 ± 0.0088
UCCUGGAUGUCCUUGCAUAGUAUUAAGUAA | 0.0433 ± 0.013
UCCUGGAUGUCGAAGCAUAGUAUUGAGUUA | 0.00685 ± 0.0034
UCCUGGAUGAGCUUGCAUAGUAUUCUAGUUA | 0.165 ± 0.029
UCCUCCUACAGCUACCAUAGUAUUUAGAAA | 0.0576 ± 0.019
UCCUCCUACAGCUACCAUAGUAUUUACAAA | 0.0179 ± 0.008
UCCUGGAUGAGCUUGCAUAGUAUAUAGAAA | 0.00651 ± 0.005
UCCUGGAACAGCUAGCAUAGUAUUUUGUUA | 0.154 ± 0.029
UCCUGGAACACGUUGCAUAGUAUUUACAAA | 0.0879 ± 0.017
UCCUGGAUGUCGUAGCAUAGUUUUUAGUUA | 0.00685 ± 0.0041
UCCUGGAUCAGCUUGGUUAGUAUUUACAAA | 0.00756 ± 0.0052
UCCUGGAACAGCUUGCAUAUGUAUUUAGUUA | 0.00424 ± 0.0037
UCCUGGAACACCUUGCAUAGUUUUUAGUUA | 0.0237 ± 0.0067
UCCUGGAUGUCGUUGCAUAGUAUUUAGAUUA | 0.0205 ± 0.0091
UCCUGGAACAGCUUGCAAAGUAUUUUGUUA | 0.0942 ± 0.021
UCCUGGUACAGCAUGCAUAGUAUUUUCAAA | 0.0847 ± 0.026

Sequence | pre-steady-state target cleavage rate
UCCUGGUAGAGCUUGCAUAGUAUUUAGAUA | 0.14 ± 0.025
UCCUGGAUGAGCUUGCAUAGUAUAUUGUUA | 0.0743 ± 0.017
UCCUCCAUGAGCUUGCAUAGUAUUUUCAAA | 0.0168 ± 0.0069
UCCUGGAUCAGCUUGCAUAGUAUAAAGAAA | 0.0366 ± 0.01
UCCUGGUACAGCUUGCAUAGUAUUAUCAAA | 0.0127 ± 0.0058
UCCUGCUACAGGAUGCAUAGUAUUUUCAAA | 0.0053 ± 0.0038
UCCUGGAUGUGCUUGCAUAGUCAUUUAGUUA | 0.00678 ± 0.0044
UCCUGGAUGUCGUUGUCAUAGUAUUUAGUUA | 0.00743 ± 0.0049
UCCUGGUACAGCUUGCAUAGUUUUUACAAA | 0.0185 ± 0.0077
UCCUGGUACAGCUUGCUUAGUAUUUACAAA | 0.0242 ± 0.009
UCCUGGAACAGCUUGCAUAGUUUAUAGUUA | 0.029 ± 0.0097
UCCUGGAUGAGCUUGCAAAGUUUUUAGUUA | 0.00724 ± 0.004
UCCUGGUACAGCUUGCAUAGAUUUUAGUAA | 0.0172 ± 0.008
UCCUGGAUGUCGAUGCAAAGUAUUAAGUUA | 0.00433 ± 0.0038
UCCUGGAUGUCGAUGCAUAGUAUUUAGCUUA | 0.0496 ± 0.014
UCCUGGAUCAGCAUGCAUAGAAUUUAGUUA | 0.0386 ± 0.0077
UCCUGGAACUCCUUGCAUAGUAUUUACAAA | 0.241 ± 0.061
UCCUGGAUGUCCUUGCAUAGUUUUUUGUUA | 0.00821 ± 0.0052

Same assay, conditions: auxiliary factor: none (no GTSF1)

Sequence | pre-steady-state target cleavage rate
UCCUGGAUGUCGUUGCAUAGGUAUUUAGUUA | 0.00509 ± 0.0029
UCCUGGAUGUCGUUCCUUAGUAUUUAGUUA | < 0.0001
UCCUGGAUGUCGAAGCAGUAGUAUUUAGUUA | < 0.0001
